For some assays here: Measured potencies and affinities stand elsewhere. Active and inactive are the calls of the source.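 The calls were made as follows, unless noted: active = calcium signal cut by more than 3 SD below the full-agonist control yet still positive, in both repeats and the earlier primary screen; inactive = the rest.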
Tests used:
[1] = test system: TRPC4 beta (transient receptor potential cation channel C4), mouse; experiment: activators of mouse TRPC4 channel, confirmation, cell-based, Fluo4 calcium, HEK293 TRPC4beta/mu-opioid, duplicates, 10 µM (AID 2426;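 active = fluorescence ratio normalized to control raised more than 50% in primary screen plus both repeat runs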;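 as to activation: percent rise of integrated ratio over buffer wells lacking compound which define 0%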); settings: Fluo4 calcium fluorescence, at 10 µM; hits give high values
[2] = test system: transient receptor potential cation channel C4 beta (TRPC4), mouse; experiment: activators of mouse TRPC4 channel, confirmation, cell-based, second round, Fluo4, HEK293 TRPC4beta/mu-opioid, 1 µM (AID 2461;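 active = primary screen active and over 50% activation in each of two duplicate runs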;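 as to activation: 0% = wells without test compound as baseline of integrated fluorescence ratio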); settings: Fluo4 calcium fluorescence, at 1 µM; hits give high values
[3] = test system: TRPC4 (transient receptor potential cation channel C4 beta), mouse; experiment: positive allosteric modulators of mouse TRPC4, confirmation, cell-based, second round, Fluo-4, HEK293 TRPC4beta/mu-opioid, 1 µM (AID 2554;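 active = primary screen hit whose fluorescence ratio, in both repeats, exceeds the weak agonist control mean by 3 SD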); settings: DAMGO EC20, Fluo-4 calcium flux, at 1 µM; hits give high values
[4] = test system: TRPC4 beta (transient receptor potential cation channel C4), mouse; experiment: positive allosteric modulators of mouse TRPC4, confirmation, cell-based, Fluo-4, HEK293 TRPC4beta/mu-opioid (AID 2555;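 active = primary screen hit whose calcium fluorescence ratio, in both repeats, exceeds the weak agonist control mean by 3 SD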); settings: DAMGO EC20, Fluo-4 calcium flux, at 10 µM; hits give high values
[5] = biological target: Short transient receptor potential channel 4 (Mus musculus) (UniProt Q9QUQ5); experiment: inhibitors of mouse TRPC4 channel, confirmation, cell-based, Fluo4, HEK293 TRPC4beta/mu-opioid (AID 2636); settings: DAMGO, Fluo4 calcium flux, at 10 µM; hits give high values
[6] = biological target: Short transient receptor potential channel 4 (Mus musculus) (UniProt Q9QUQ5); experiment: inhibitors of mouse TRPC4 channel, confirmation, cell-based, second round, Fluo4, HEK293 TRPC4beta/mu-opioid, 1 µM (AID 2637;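 active = calcium signal ratio cut to more than 3 SD under the fully stimulated control mean yet still positive, in both repeats and the primary screen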); settings: Fluo4 calcium flux, DAMGO, at 1 µM; hits give high values
[7] = biological target: Short transient receptor potential channel 4 (Mus musculus) (UniProt Q9QUQ5); experiment: TRPC4 positive allosteric modulators, dose response, cell-based, HEK293 TRPC4/mu-opioid, Fluo-4 calcium, EC20 DAMGO (AID 434941;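 active = earlier screen potentiator hit that boosts the TRPC4 ion channel at some dose, with a dose response; inactive = no potentiation, no dose response, or not a prior hit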;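 also: calcium entry triggered by an EC20 dose of DAMGO at the co-expressed mu-opioid receptor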); settings: HEK293 TRPC4/mu-opioid cells, Fluo-4 calcium fluorescence; series mostly up to 20 µM
[8] = biological target: Short transient receptor potential channel 4 (Mus musculus) (UniProt Q9QUQ5); experiment: mouse TRPC4 channel inhibitors, dose response, cell-based, HEK293 TRPC4/mu-opioid, Fluo-4 calcium (AID 434942;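 active = primary screen inhibitor hit that blocks the TRPC4 channel at some tested dose, yielding a dose curve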); settings: HEK293 TRPC4/mu-opioid cells, DAMGO-evoked Fluo-4 calcium ratio; series mostly up to 20 µM
[9] = biological target: Short transient receptor potential channel 6 (Mus musculus) (UniProt Q61143); experiment: inhibition of mouse TRPC6 channel, confirmation, selectivity assay for TRPC4 inhibitor project, cell-based, HEK293, membrane potential dye, duplicate (AID 434948;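 active = active in primary screen and both duplicates, each dropping signal beyond three positive-control SD with fluorescence still positive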); settings: HEK293 TRPC6, membrane potential dye fluorescence, at 10 µM, stimulated with maximal-effect acetylcholine; hits give high values
[10] = biological target: Short transient receptor potential channel 6 (Mus musculus) (UniProt Q61143); experiment: activation of mouse TRPC6 channel, confirmation, selectivity assay for TRPC4 activator project, cell-based, HEK293, membrane potential dye, duplicate (AID 434950;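 active = membrane potential signal rise above negative control mean plus 3 SD in both duplicates, also active in the earlier TRPC4 screen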;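 as to activation: 0% = buffer only wells and 100% = acetylcholine maximal-effect wells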); settings: HEK293 TRPC6, membrane potential fluorescence, at 10 µM; hits give high values
[11] = biological target: Short transient receptor potential channel 6 (Mus musculus) (UniProt Q61143); experiment: TRPC6 potentiation by TRPC4 potentiator hits, confirmation, selectivity assay for TRPC4 potentiator project, HEK293 cells, membrane potential dye, duplicate (AID 434952;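 active = compound raising the membrane signal above positive-control mean plus 3 SD in both repeats, and a primary screen hit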); settings: HEK293 TRPC6, membrane potential dye fluorescence, at 10 µM, maximal acetylcholine added after compound; hits give high values
[12] = biological target: Short transient receptor potential channel 4 (Mus musculus) (UniProt Q9QUQ5); experiment: calcium flux activators in TRPC4/5HT1a cells, counter-screen for TRPC4 activator project, cell-based, second counter screen, HEK293 TRPC4/5HT1a, Fluo-4 (AID 434977;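 active = calcium signal rise above buffer-control mean plus 5 SD in both duplicates, and also a hit in the primary screen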;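 as to activation: plate controls were assay buffer for no effect and maximal serotonin response for full effect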); settings: Fluo-4 calcium flux, at 10 µM; hits give high values
[13] = calcium flux inhibitors in TRPC4/5HT1a cells, confirmation, counter-screen for TRPC4 inhibitor project, cell-based, second counter screen, HEK293 TRPC4/5HT1a, Fluo-4 (AID 434978;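 active = primary screen active whose calcium signal fell more than 3 SD beyond the full-serotonin control mean in both duplicate plates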;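 also: serotonin given first at submaximal then at maximal dose after compound preincubation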); settings: Fluo-4 calcium flux, at 10 µM, serotonin added to trigger calcium flux; hits give high values
[14] = test system: TRPC4 (mouse), co-expressed with 5HT1a in HEK293; experiment: calcium flux potentiators in TRPC4/5HT1a cells, confirmation, counter-screen for TRPC4 potentiator project, cell-based, second counter screen, HEK293 TRPC4/5HT1a, Fluo-4 (AID 434979;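 active = signal rise over 3 SD above mean of control wells given weak agonist, in both repeats and first screen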); settings: Fluo-4 calcium flux, at 10 µM, serotonin added at its EC20 dose; hits give high values
[15] = calcium flux activation in mu-opioid HEK293 cells, confirmation, counter-screen for TRPC4 activator project, cell-based, HEK293 mu-opioid receptor line (AID 449723;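 active = hit in primary screen, with calcium signal over 5 SD above buffer well mean in both duplicates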;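 also: counter screen cells carry the mu-opioid receptor alone and lack TRPC4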); settings: Fluo-4 calcium fluorescence, at 10 µM; hits give high values
[16] = calcium flux enhancement in mu-opioid HEK293 cells, confirmation, counter-screen for TRPC4 allosteric potentiator project, cell-based, HEK293 mu-opioid receptor line (AID 449724;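 active = calcium signal rise more than 3 SD above the low-dose agonist control mean, in both duplicate plates and the primary screen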); settings: Fluo-4 calcium flux, at 10 µM, compound added before EC20 DAMGO stimulus; hits give high values

Sequence of Short transient receptor potential channel 6 (Mus musculus) (Q61143 whole entry, looked up): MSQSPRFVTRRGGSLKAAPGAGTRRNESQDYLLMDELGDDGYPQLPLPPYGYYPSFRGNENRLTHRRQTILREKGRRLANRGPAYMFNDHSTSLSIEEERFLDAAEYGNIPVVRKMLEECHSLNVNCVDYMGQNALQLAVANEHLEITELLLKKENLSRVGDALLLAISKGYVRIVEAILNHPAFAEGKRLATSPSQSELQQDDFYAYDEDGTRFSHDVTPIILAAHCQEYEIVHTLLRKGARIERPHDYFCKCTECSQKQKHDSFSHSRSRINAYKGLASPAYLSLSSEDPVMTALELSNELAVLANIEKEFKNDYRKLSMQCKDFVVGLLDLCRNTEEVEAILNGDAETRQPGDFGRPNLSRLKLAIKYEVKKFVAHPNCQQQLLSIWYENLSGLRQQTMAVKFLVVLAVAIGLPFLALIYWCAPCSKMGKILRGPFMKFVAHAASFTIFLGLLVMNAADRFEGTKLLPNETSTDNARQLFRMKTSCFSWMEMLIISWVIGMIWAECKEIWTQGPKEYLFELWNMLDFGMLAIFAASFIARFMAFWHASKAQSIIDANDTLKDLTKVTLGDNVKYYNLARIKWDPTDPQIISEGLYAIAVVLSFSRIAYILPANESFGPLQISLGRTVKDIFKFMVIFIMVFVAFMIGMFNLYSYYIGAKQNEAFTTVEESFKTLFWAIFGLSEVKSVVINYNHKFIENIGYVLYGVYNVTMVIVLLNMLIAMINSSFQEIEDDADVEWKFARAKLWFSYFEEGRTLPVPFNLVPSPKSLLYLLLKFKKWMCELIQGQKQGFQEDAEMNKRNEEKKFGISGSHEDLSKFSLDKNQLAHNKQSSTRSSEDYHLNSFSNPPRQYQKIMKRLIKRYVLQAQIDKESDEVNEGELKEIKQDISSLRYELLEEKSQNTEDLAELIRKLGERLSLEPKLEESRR
Sequence of Short transient receptor potential channel 4 (Mus musculus) (Q9QUQ5 whole entry, looked up): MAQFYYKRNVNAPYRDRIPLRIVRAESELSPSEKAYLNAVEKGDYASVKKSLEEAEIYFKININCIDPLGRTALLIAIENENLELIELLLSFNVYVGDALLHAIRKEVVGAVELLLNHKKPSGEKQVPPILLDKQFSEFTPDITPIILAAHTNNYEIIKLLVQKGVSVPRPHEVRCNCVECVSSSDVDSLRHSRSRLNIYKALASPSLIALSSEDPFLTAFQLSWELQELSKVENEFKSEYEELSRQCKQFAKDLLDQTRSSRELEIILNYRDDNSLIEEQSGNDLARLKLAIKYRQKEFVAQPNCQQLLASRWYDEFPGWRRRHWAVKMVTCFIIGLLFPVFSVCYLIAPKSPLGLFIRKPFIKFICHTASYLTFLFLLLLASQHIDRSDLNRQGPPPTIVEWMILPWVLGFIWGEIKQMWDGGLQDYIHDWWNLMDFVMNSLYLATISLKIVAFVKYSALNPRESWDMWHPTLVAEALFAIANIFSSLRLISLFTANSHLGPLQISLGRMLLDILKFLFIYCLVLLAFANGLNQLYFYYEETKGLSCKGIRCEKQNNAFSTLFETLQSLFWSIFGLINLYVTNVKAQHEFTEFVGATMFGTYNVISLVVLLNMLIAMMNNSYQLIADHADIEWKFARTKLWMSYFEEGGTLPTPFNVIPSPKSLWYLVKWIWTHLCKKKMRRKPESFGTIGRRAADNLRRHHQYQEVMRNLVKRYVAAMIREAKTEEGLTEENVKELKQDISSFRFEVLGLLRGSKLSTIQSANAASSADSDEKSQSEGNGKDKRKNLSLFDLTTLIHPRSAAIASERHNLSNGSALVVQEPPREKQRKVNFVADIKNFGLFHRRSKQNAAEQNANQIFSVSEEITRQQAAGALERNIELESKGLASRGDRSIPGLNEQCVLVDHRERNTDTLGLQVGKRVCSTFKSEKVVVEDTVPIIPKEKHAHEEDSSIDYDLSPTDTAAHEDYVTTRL

CCC(=O)N1CCc2cc(Br)cc(S(=O)(=O)NCCCN(C)Cc3ccccc3)c21
active: activation [1] 116% | activation [2] 65% | activation [10] 55% | activation [12] 33.1% | potentiation [14] 26.2%
inactive: outcome [3] | outcome [4] | outcome [5] | outcome [6] | outcome [7] | outcome [8] | outcome [9] | outcome [11] | outcome [13] | outcome [15] | outcome [16]

COc1ccccc1/C=C/CN1CCCC(CCC(=O)NCc2ccccc2F)C1 (configuration not stated)
inactive: outcome [3] | outcome [4] | outcome [6] | outcome [7] | outcome [8] | outcome [9] | outcome [11] | outcome [13] | outcome [14] | outcome [15] | outcome [16]
active: activation [1] 98% | activation [2] 51% | inhibition [5] 53% | activation [10] 44% | activation [12] 32.5%

COc1ccc(C(CNC(=O)C(Cc2ccccc2)NC(N)=O)N(C)C)cc1 (configuration not stated)
inactive: outcome [3] | outcome [4] | outcome [5] | outcome [6] | outcome [7] | outcome [8] | outcome [9] | outcome [11] | outcome [12] | outcome [13] | outcome [14] | outcome [15] | outcome [16]
active: activation [1] 92% | activation [2] 90% | activation [10] 32%

O=C(c1sc2ccccc2c1Cl)N(Cc1ccccc1)C1CCS(=O)(=O)C1 (configuration not stated)
active: activation [10] 36%
inactive: outcome [1] | outcome [2] | outcome [3] | outcome [4] | outcome [5] | outcome [6] | outcome [7] | outcome [8] | outcome [9] | outcome [11] | outcome [12] | outcome [13] | outcome [14] | outcome [15] | outcome [16]

Cc1sc2ncnc(NCC(c3ccccc3)N(C)C)c2c1C (configuration not stated)
inactive: outcome [3] | outcome [4] | outcome [5] | outcome [6] | outcome [7] | outcome [8] | outcome [9] | outcome [10] | outcome [11] | outcome [13] | outcome [14] | outcome [15] | outcome [16]
active: activation [1] 245% | activation [2] 120% | activation [12] 49%

CCCCN(CC)CCNc1c(N2CCN(C(=O)OCC)CC2)c(=O)c1=O
inactive: outcome [2] | outcome [3] | outcome [4] | outcome [5] | outcome [6] | outcome [7] | outcome [8] | outcome [9] | outcome [11] | outcome [12] | outcome [13] | outcome [14] | outcome [15] | outcome [16]
active: activation [1] 155% | activation [10] 30.5%

Cc1ccccc1NC(=S)NCC(c1cccnc1)N(C)C (configuration not stated)
inactive: outcome [3] | outcome [4] | outcome [5] | outcome [6] | outcome [7] | outcome [8] | outcome [9] | outcome [11] | outcome [12] | outcome [13] | outcome [14] | outcome [15] | outcome [16]
active: activation [1] 112% | activation [2] 111% | activation [10] 32%

CC1CCN(CCCNS(=O)(=O)c2cc(Br)cc3c2N(C(=O)C2CC2)CC3)CC1
inactive: outcome [3] | outcome [4] | outcome [5] | outcome [6] | outcome [7] | outcome [8] | outcome [9] | outcome [10] | outcome [11] | outcome [13] | outcome [14] | outcome [15] | outcome [16]
active: activation [1] 91% | activation [2] 63% | activation [12] 26.3%

CC(Nc1nc(N2CCNCC2)nc2ccccc12)c1ccccc1 (configuration not stated)
inactive: outcome [1] | outcome [2] | outcome [3] | outcome [4] | outcome [5] | outcome [6] | outcome [7] | outcome [8] | outcome [9] | outcome [10] | outcome [11] | outcome [13] | outcome [14] | outcome [15] | outcome [16]
active: activation [12] 16.7%

CCN1CCN(c2ncnc3sc(C)c(-c4ccccc4)c23)CC1
active: activation [1] 107%
inactive: outcome [2] | outcome [3] | outcome [4] | outcome [5] | outcome [6] | outcome [7] | outcome [8] | outcome [9] | outcome [10] | outcome [11] | outcome [12] | outcome [13] | outcome [14] | outcome [15] | outcome [16]

CCOc1ncccc1C(=O)NCC(c1ccccc1)N(C)C (configuration not stated)
active: activation [1] 155% | activation [10] 61%
inactive: outcome [2] | outcome [3] | outcome [4] | outcome [5] | outcome [6] | outcome [7] | outcome [8] | outcome [9] | outcome [11] | outcome [12] | outcome [13] | outcome [14] | outcome [15] | outcome [16]

Cc1sc2ncnc(NCC(c3ccco3)N3CCCC3)c2c1C (configuration not stated)
inactive: outcome [3] | outcome [4] | outcome [5] | outcome [6] | outcome [7] | outcome [8] | outcome [9] | outcome [10] | outcome [11] | outcome [13] | outcome [14] | outcome [15] | outcome [16]
active: activation [1] 143% | activation [2] 178% | activation [12] 78.8%

Fc1ccc(-c2nn(-c3ccccc3)cc2CNCc2ccccc2)cc1
inactive: outcome [1] | outcome [2] | outcome [3] | outcome [4] | outcome [5] | outcome [6] | outcome [7] | outcome [8] | outcome [9] | outcome [10] | outcome [11] | outcome [12] | outcome [13] | outcome [14] | outcome [15] | outcome [16]

COc1ccc(C(CNC(=O)C2CCN(S(=O)(=O)c3ccc(F)cc3)CC2)N(C)C)cc1 (configuration not stated)
inactive: outcome [2] | outcome [3] | outcome [4] | outcome [5] | outcome [6] | outcome [7] | outcome [8] | outcome [9] | outcome [10] | outcome [11] | outcome [12] | outcome [13] | outcome [14] | outcome [15] | outcome [16]
active: activation [1] 149%

CC(C)(C)c1cc(O)c(C(C)(C)C)cc1O
inactive: outcome [2] | outcome [3] | outcome [4] | outcome [5] | outcome [6] | outcome [7] | outcome [8] | outcome [9] | outcome [10] | outcome [11] | outcome [13] | outcome [14] | outcome [16]
active: activation [1] 100% | activation [12] 55.9% | activation [15] 47.1%

O=C(CC1C(=O)NCCN1Cc1cccc(Oc2ccccc2)c1)NCCc1ccccn1 (configuration not stated)
active: activation [1] 99% | activation [12] 42.3%
inactive: outcome [2] | outcome [3] | outcome [4] | outcome [5] | outcome [6] | outcome [7] | outcome [8] | outcome [9] | outcome [10] | outcome [11] | outcome [13] | outcome [14] | outcome [15] | outcome [16]

CN(C)c1ccc(/C=C/C(=O)c2c(O)c3ccccc3oc2=O)cc1
inactive: outcome [2] | outcome [3] | outcome [4] | outcome [5] | outcome [6] | outcome [7] | outcome [8] | outcome [9] | outcome [11] | outcome [13] | outcome [14] | outcome [16]
active: activation [1] 221% | activation [10] 934% | activation [12] 113% | activation [15] 121%
